PfHsp40 yeast: rescue of PfHsp40-mediated yeast toxicity. hit rate 0.68% among 340,000. growth rescue, % at 12.5 µM. S. cerevisiae expressing PfHsp40, growth rescue, ATP luminescence; in the data active = growth rescue above about 28%, passing the limit was not always enough;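 also: yeast W303a lacking pdr1 and pdr3 grown in galactose medium; growth measured after three days at 30 °C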
MazEF act: activators of E. coli MazEF toxin-antitoxin RNase | P0AE70 | FAM/BHQ RNA-DNA oligo cleavage fluorescence, 5 h | activation, % at 20 µM | hit rate 0.32% among 350,000 | AID 504720; in the data active = activation above about 50%
Target sequence (P0AE70 whole entry, looked up): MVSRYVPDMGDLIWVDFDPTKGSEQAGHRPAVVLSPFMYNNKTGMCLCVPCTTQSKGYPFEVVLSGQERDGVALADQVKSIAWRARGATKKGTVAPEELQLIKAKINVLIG
VHR inh abs: inhibitors of human VHR1 phosphatase (DUSP3); P51452; recombinant VHR phosphatase, pNPP absorbance; inhibition, % at 13.3 µM; hit rate 0.52% among 290,000; AID 1654; in the data active = inhibition above about 50%
Target sequence (P51452 whole entry, looked up): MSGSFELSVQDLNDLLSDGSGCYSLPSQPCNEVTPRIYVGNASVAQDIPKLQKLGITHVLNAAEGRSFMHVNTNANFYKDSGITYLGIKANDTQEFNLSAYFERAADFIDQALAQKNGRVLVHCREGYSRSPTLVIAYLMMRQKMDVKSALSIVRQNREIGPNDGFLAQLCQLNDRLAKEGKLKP
Vc quorum ag: induces V. cholerae light production without autoinducers; V. cholerae BH1578 lux reporter, luminescence, 6 h; hit rate 0.16% among 350,000; activation, % at 18.7 µM; in the data active = activation mostly above about 9.7%, no sharp cut-off
3CLpro inhibitor: SARS-CoV 3CLpro protease inhibition | P0C6X7 | recombinant SARS-CoV 3CLpro, quenched FRET peptide cleavage | inhibition, % at 6 µM | hit rate 0.14% among 290,000; in the data active = inhibition above about 12%
BJeLR lethal: BJeLR cell viability loss. BJeLR (HRASV12) viability, CellTiter-Glo ATP luminescence, 48 h. inhibition, % (test concentration not listed). hit rate 0.17% among 300,000. AID 1554; in the data active = inhibition above about 50%
An asterisk follows results filed as active; i = inactive; · = no result given. Hits are enriched below; roughly 1.7% of the tested compounds scored in any of these assays.

SMILES	PfHsp40 yeast	MazEF act	VHR inh abs	Vc quorum ag	3CLpro inhibitor	BJeLR lethal
O=C(c1ccccc1)c1ccc(Cn2cc(-c3ccccc3)nn2)cc1	723*	0	5	0	-1	13
CC(=O)c1ccc(NC(=O)N2CCc3ccccc3C2)cc1	-1	-2	24	-1	0	105*
c1coc(CN(Cc2cccs2)Cc2nnnn2C2CCCCC2)c1	0	-3	18	0	4	-17
CCn1c(=O)n(CC)c2cc(N3CCCC3)c(NC(=O)c3ccc(F)cc3)cc21	-1	8	9	i	-5	9
COc1cc(/C=C/CN2CCC(Oc3ccc(C(=O)N4CCCC4)cc3)CC2)ccc1O	0	8	-17	-1	6	3
OCC[C@H]1C[C@@H](O)[C@H](O)[C@]2(CCCc3ccccc3O2)O1	-1	2	·	i	·	·
O=c1[nH]cc(O)c(=O)[nH]1	2	5	-2	0	1	-9
Cc1ccc(N=Nc2ccc(O)cc2)c(Br)c1	201*	8	-16	i	4	20
COc1ccc(/C=C2\COc3ccccc3C2=O)c(OC)c1	6	-1	6	2	10	-3
COc1cccc(CN(C)C(=O)c2ccc(NC(=O)CC3SC(N4CCCC4)=NC3=O)cc2)c1OC (configuration not stated)	0	-5	·	2	·	-3
CCOC(=O)C1CCCN(C(=O)c2cc3cc(OC)c(OC)cc3[nH]2)C1 (configuration not stated)	-1	2	21	-1	-1	1
O=C(NC1CCSc2ccccc21)c1cc([N+](=O)[O-])ccc1N1CCOCC1 (configuration not stated)	36*	4	·	i	·	-6
COc1cc2c(cc1OC)C(C)N(C(=O)c1sccc1C)CC2 (configuration not stated)	0	16	52*	-3	-2	-1
COc1c(O)c(=O)n2c3ccccc3c3ccnc1c32	66*	1	·	0	·	6
CCCC1(C(=O)OC)NC(c2ccc(OC)cc2OC)C2C(=O)N(c3cccc(C(C)=O)c3)C(=O)C21 (configuration not stated)	8	10	4	0	-3	22
C[C@H]1CN=C(N(C)C)N1CCCC1CCCCC1	-1	3	·	-1	·	·
NC(=NCc1ccco1)NC(=O)c1ccc(Cl)cc1	0	12	7	0	4	0
Oc1ccc(-c2nc3ccccc3s2)c(O)c1	244*	2	-10	-3	2	5
O=C(CCS(=O)(=O)c1cccs1)Nc1ccc(C(=O)NCc2ccccc2)cc1	-1	-13	53*	0	3	-1
CCOC(=O)c1c(C)[nH]c(C(=O)COC(=O)C2CC2)c1C	0	-20	·	-4	·	·
Cc1c(C(=O)Nc2ccc(S(=O)(=O)Nc3ncccn3)cc2)oc2ccc(Cl)cc12	1	-1	-2	i	2	-2
COc1ccc(NC(=O)C(=O)NCCN2CCN(C(=O)c3cccs3)CC2)cc1	58*	6	18	-1	5	0
COc1ccc(CCNc2nnc(Sc3nnnn3-c3ccccc3)s2)cc1OC	1	-7	-1	0	-4	60*
Cc1ccc(C(=O)/C=C/c2ccc(-c3ccc(C)cc3)o2)cc1	-1	-32	21	i	4	-8
O=C(c1ccc2c(c1)OCO2)N(Cc1cccs1)C1(C(=O)NC2CCCCC2)CCCCC1	68*	-2	4	0	5	-3
SMILES	PfHsp40 yeast	MazEF act	VHR inh abs	Vc quorum ag	3CLpro inhibitor	BJeLR lethal
CC(OC(=O)c1cccc(S(=O)(=O)N(C)C)c1)C(=O)NCc1ccc2c(c1)OCO2 (configuration not stated)	1	1	·	-3	·	9
COC(=O)c1cc(NC(=O)CN2C(=O)C(=O)N(C3CCCC3)C2=O)cc(C(=O)OC)c1	0	4	·	3	·	·
COc1cc(Br)cc(/C=C/c2ccc3cccc(O)c3n2)c1OC	1	-13	·	1	-6	9
COc1ccc(NC(=O)c2nc[nH]c2C(=O)N[C@@H](CC(C)C)C(=O)OC(C)(C)C)cc1	27*	3	23	1	·	-2
COc1cc(OC)cc(C(=O)/C=C2\Sc3ccccc3N2C)c1	-1	0	8	0	-5	-13
O=C(CC1SC(=O)N(Cc2ccccc2)C1=O)Nc1nccs1 (configuration not stated)	-1	9	53*	0	3	12
CNC(=O)c1ccc(-c2cc(C(F)(F)F)nn2C)s1	·	-3	-11	0	0	-1
CN(CCCCCCN(C)Cc1ccccc1O)Cc1ccccc1O	1	0	52*	-1	4	7
CCOC(=O)c1sc(-c2ccc(Br)cc2)cc1N	1	-1	13	-2	0	10
Cc1nc2ccc(C(=O)Nc3ccccc3Cl)cc2s1	77*	3	39	i	1	9
CCCCCCCCNC(=O)CCNC(=O)c1ccc(C(C)(C)C)cc1	47*	-1	6	2	2	-5
Cc1cccc(C)c1OCc1cc(C(=O)N2CCN(Cc3nccn3C)CC2)no1	0	3	58*	-1	-1	6
COc1ccc(C(=O)Nc2nc(C)c(C(C)=O)s2)cc1S(=O)(=O)N1CCOCC1	0	69*	·	0	·	·
CC(C)CSc1n[nH]c(=S)s1	213*	7	-3	0	9	0
Fc1cccc(CCN2C(=S)NC[C@@H]2Cc2ccccc2)c1	2	3	0	0	0	-10
CCc1ccc(-c2csc3[n+]2CCN3C(C)=O)cc1	93*	-3	13	0	2	7
Cc1cc(C)c2nc(NNC(=O)c3ccc(S(=O)(=O)N4CCCC(C)C4)cc3)sc2c1 (configuration not stated)	97*	3	4	i	2	6
N=c1nc2n(cc1F)C1OC(CO)C(O)C1O2 (configuration not stated)	-1	2	·	6	·	·
O=C(COc1ccc(Br)cc1)N(Cc1nnc(-c2ccccc2Cl)o1)C1CC1	·	2	·	-1	·	·
CCN(CC)c1ccc(/C=N/NC(=O)c2ccco2)c(O)c1	-1	-10	9	0	-1	58*
Cc1ccc2nc(NC(=O)c3ccc(NS(=O)(=O)c4cccs4)cc3)sc2c1	-1	-3	56*	0	5	-3
COc1ccc(S(N)(=O)=O)cc1C(=O)NNC(=O)CN(C)S(=O)(=O)c1ccc(Cl)cc1	-1	8	·	-4	·	·
Cc1cccc(/C=C(\C#N)C(=O)Nc2ccccn2)c1	0	-16	-1	i	-6	-8

Compound activity deposited in PubChem BioAssay by several laboratories.
